Inconclusive results are not listed. A number with no mark means an inactive call. Activity calls are given as the source filed them. The call rests on the fitted dose curve; in most records, active means well fitted cell-killing curve with a large enough effect; inconclusive means small, poorly fitted or top-dose-only effect, or effect the other way; inactive means flat fitted curve, though single readings scatter.
On the % scale 0 is the no-effect control and ±100 the full control effect; potency means the concentration at half of the fitted maximal effect.

The subject of the experiment is CAOV3. The experiment is described as follows: Primary qHTS to identify gynecologic anti-cancer compounds using libraries of approved drugs and bioactive compounds (AID 1345084). Further: nearly all actives have a fitted effect of over 55% in size. The settings on record: Gynecologic cancer cell panel viability, ATPlite luminescence, 48 h; series mostly up to 57.5 µM; activity change, negative = cytotoxicity: at the top concentration. An excerpt: National Center for Advancing Translational Sciences [NCATS] Assay Overview: Chemotherapeutic drug responses vary from cancer to cancer and from patient to patient. These variations could be caused by a number of factors including patient genomic background, tumor mutations, tumor heterogeneity, and aspects of drug treatment. Chemotherapeutic drug resistance is also a common issue and can lead to ineffective treatment and patient death. Here we have profiled the cell killing effects of thousands of compounds to characterize the responses in three gynecological cancers, identify cancer-selective compounds, and understand the diversity of responses to these compounds from pan-cancer suppressors to single cell line selective compounds. In this assay, we screened a 7,914 compound drug library that included approved drug and bioactive compounds in six ovarian, three cervical, and […] placental cancer cell lines using the ATPlite assay for cell viability. […] The cervical cancer cell lines included HeLa, Ca Ski, and C-33 A. The placental cancer cell lines included JEG-3. HEK 293T cells were used as the control cell line to determine the selectivity index. ATPlite is a luminescence based assay reliant on the conversion of a luciferase substrate to light in the presence of ATP. As a cytotoxic compound will suppress growth and decrease the number of cells, the concentration of ATP will decrease, and less light signal will be detected in the well.
Assay Protocol Summary: 1,000 cells in 4 uL of media were dispensed into white, solid bottom 1536-well plates using a Multidrop Combi (Thermo Scientific). The Assay plates were incubated for 16 hours at 37 C with 5% CO2 in assay plates, followed by the addition of 23 nL of DMSO or drug dissolved in DMSO. Each compound was assayed in five concentrations (0.092, 0.46, 2.3, 11.5, and 57.5 uM), using the automated Wako 1536 Pin Tool workstation and incubated at 37 C with 5% CO2 48 hours. 4 uL of ATPlite, the ATP monitoring reagent, was then added to the each well of the assay plates using the Multidrop Combi reagent dispenser followed by incubation for 15 minutes at room temperature. The resulting luminescence was measured using the ViewLux plate reader.
In general terms: qHTS replaces the single test concentration by a dilution series.
As to `CC(C)(O)c1ccc2c(c1)C(=O)CC1[C@](C)(CO)CCC[C@]21C` (stereo not given in full), the “activity change, negative = cytotoxicity” value is 12.9% [at 38.5 µM]. Same read-out and setting: under `COc1cc(/C=C/c2cc(O)cc(O[C@@H]3O[C@H](CO)[C@@H](O)[C@H](O)[C@H]3O)c2)ccc1O` stands -0.662% [at 25.3 µM]; under `C=CCc1ccc(O[C@@H]2O[C@H](CO[C@@H]3O[C@@H](C)[C@H](O)[C@@H](O)[C@H]3O)[C@@H](O)[C@H](O)[C@H]2O)cc1`, 16.6% [at 25.3 µM]. Regarding `CC(C)(O)/C=C1/C(=O)C(C)(C)C(=O)C(C)(C)C1(O)O[C@@H]1O[C@H](COC(=O)c2cc(O)c(O)c(O)c2)[C@@H](O)[C@H](O)[C@H]1O` (stereo not given in full), the “activity change, negative = cytotoxicity” value was 5.73% [at 25.3 µM].

Consider `CC1CCC2(C)C(CC(O)C(O)C23CO3)C1(C)CCC1=CC(O)OC1=O` (stereo not given), for which the “activity change, negative = cytotoxicity” value is -17.7% [at 38.5 µM]. On the same count and under the same terms, under `C=C1CCC(OC(C)=O)C2(C)CC3(O)OC(=O)C(C)=C3CC12` (stereo not given) stands 2.99%. The same measure, in the same setting: the value for `CC(C)=CCC/C(C)=C/CC/C(C)=C/CC[C@]1(C)CCc2cc(O)cc(C)c2O1` was -0.61% [at 25.3 µM]; that for `C/C(=C\CCC(C)(O)c1ccc(C)cc1)C(=O)O` (stereo not given) was -1.64%; that for `CC(C)(OC1OC(CO)C(O)C(O)C1O)C1CCC(O)(CO)C2CC(O)C(C)(O)C2C1` (stereo not given) was 14.2% [at 25.3 µM].

`C=C(C)C1CC2(CO)C(=CC1=O)CCC(O)C2C` (stereo not given): the “activity change, negative = cytotoxicity” value was 6.92%.

Take `C[C@@H]1CC[C@]2(C(=O)O)CC[C@]3(C)C(=CCC4[C@]5(C)C(CC[C@]43C)C(C)(C)[C@@H](O)[C@H](O)[C@@H]5O)C2[C@]1(C)O` (stereo not given in full): the “activity change, negative = cytotoxicity” value was -0.157% [at 25.3 µM].

Consider `CC(=O)c1c(C)cc(O)cc1O[C@@H]1O[C@H](CO)[C@@H](O)[C@H](O)[C@H]1O`, for which the “activity change, negative = cytotoxicity” value was 4.09% [at 38.5 µM].

For the molecule `CC(C)CC(=O)n1cc(C(N)=O)c(=O)cc1C(O)c1ccccc1` (stereo not given), the “activity change, negative = cytotoxicity” value is 5.08% [at 38.5 µM]. On the same count and under the same terms, under `CC1(C)CCCC2(C)C1C(O)C=C(CO)C2(O)C(=O)O` (stereo not given) stands 13.5%; under `C=C[C@H]1[C@H](O[C@@H]2O[C@H](CO[C@@H]3OC[C@](O)(CO)[C@H]3O)[C@@H](O)[C@H](O)[C@H]2O)OC=C2C(=O)OCC[C@H]21`, 2.88% [at 25.3 µM].

Turning to `CC1=CC(=O)CC(C)(C)C1CCC(C)OC1OC(COC(=O)c2cc(O)c(O)c(O)c2)C(O)C(O)C1O` (stereo not given), the “activity change, negative = cytotoxicity” value is 8.43% [at 25.3 µM]. Still for that read-out and setting: under `C=C1CC2C3(C)C(O)CC(=O)C(C)(C)C3C(OC(C)=O)C(OC(C)=O)C2(C)C2C(=O)OC(C)(C(=O)OC)C(=O)C12C` (stereo not given) stands 4.24% [at 25.3 µM]; under `C/C=C/C1=CC2=CC(=O)C(C)(O)C(OC(=O)c3c(C)cc(O)cc3O)C2CO1` (stereo not given), 9.62% [at 38.5 µM]; under `C[C@@H]1O[C@@H](O[C@H]2[C@H](OC(=O)C34CCC5(C)C(=CCC6C7(C)CC(O)C(O[C@@H]8O[C@H](C(=O)O)[C@@H](O)[C@H](O)[C@H]8O)C(C)(C(=O)O)C7CCC65C)C3CC(C)(C)CC4O)O[C@H](C)[C@@H](O)[C@@H]2O)[C@H](O)[C@@H](O[C@@H]2OC[C@](O)(CO)[C@H]2O[C@@H]2O[C@H](CO)[C@@H](O)[C@H](O)[C@H]2O)[C@H]1O` (stereo not given in full), 7.58% [at 6.55 µM].

With `CCC[C@@H]1C[C@@H](C(=O)N[C@@H]([C@H]2O[C@H](SC)[C@H](OP(=O)(O)O)[C@@H](O)[C@H]2O)[C@H](C)Cl)N(C)C1`, the “activity change, negative = cytotoxicity” value was 9.2% [at 25.3 µM]. Same read-out and setting: under `NC(=O)[C@H]1CCCCc2c1[nH]c1ccc(Cl)cc21` stands -3.65% [at 25.3 µM].

`CO[C@H]1C=C2C(CC[C@H](O[C@@H]3O[C@H](CO)[C@@H](O)[C@@H](O)[C@H]3O)C2(C)C)[C@]2(C)CC[C@]3(C)C([C@H](C)C(O)C(C=C(C)C)O[C@@H]4O[C@H](CO)[C@@H](O)[C@@H](O)[C@H]4O)CC[C@@]3(C)C12` (stereo not given in full): the activity change, negative = cytotoxicity was 7.91% [at 11.6 µM]. As for `CCC[C@@H]1C[C@@H](C(=O)N[C@@H]([C@H]2O[C@H](SC)[C@H](O)[C@@H](O)[C@@H]2O)[C@@H](C)O)N(C)C1`, the “activity change, negative = cytotoxicity” value was 9.5%. As to `C[C@@H]1O[C@@H](O[C@H]2[C@H](O[C@H]3CC[C@@]4(C)C(CC[C@]5(C)C4CC=C4C6CC(C)(C)CC[C@]6(C(=O)O[C@@H]6O[C@H](CO[C@@H]7O[C@H](CO)[C@@H](O[C@@H]8O[C@@H](C)[C@H](O)[C@@H](O)[C@H]8O)[C@H](O)[C@H]7O)[C@@H](O)[C@H](O)[C@H]6O)CC[C@]45C)[C@]3(C)CO)OC[C@H](O)[C@@H]2O)[C@H](O)[C@H](O)[C@H]1O` (stereo not given in full), the activity change, negative = cytotoxicity is 1.96% [at 6.55 µM]. Same read-out and setting: the value for `Cc1ccc(Sc2cncc3sc(C(N)=O)cc23)cc1` was 24.4%; that for `C=C1CC[C@H]2[C@@H](/C=C(\C)C(=O)[C@@]3(OC(C)=O)C[C@H](C)[C@H](OC(C)=O)[C@@H]3[C@H]1OC(C)=O)C2(C)C` was 2.16% [at 25.3 µM]; that for `CC(C)(O)c1ccc2c(c1)C(O)CC1C(C)(C(=O)O)CCCC21C` (stereo not given) was -0.246% [at 38.5 µM]. Still for that read-out and setting: the value for `CC1CCC2C(C)(C)C(O)CCC2(C)C12Cc1c(O)cc3c(c1O2)C(N)=NC3` (stereo not given) was -4.25% [at 38.5 µM]; that for `CO[C@@H]1COCC[C@@H]1N[C@@H]1CC[C@@](C(=O)N2CCc3ncc(C(F)(F)F)cc3C2)(C(C)C)C1` was 8.6% [at 25.3 µM]. The same measure, in the same setting: the value for `COC(=O)c1ccc(O[C@@H]2O[C@H](CO)[C@@H](O)[C@H](O)[C@H]2O)c(OC)c1` was 10.4% [at 38.5 µM]; that for `CC1=CC(=O)C2C(C)(C)CCCC2(C)C12CCC1(COC(=O)C1)O2` (stereo not given) was 3.87% [at 38.5 µM].

`O=C(O)CCc1cccc(O[C@@H]2O[C@H](CO)[C@@H](O)[C@H](O)[C@H]2O)c1O`: the “activity change, negative = cytotoxicity” value was -8.04% [at 38.5 µM].

Take `O=S(=O)(NC1CCNCC1)c1cc(S(=O)(=O)c2ccccc2)ccc1C(F)(F)F`: the “activity change, negative = cytotoxicity” value is 30.5%.

Take `CC1(C)CC[C@]2(C(=O)O)CC[C@]3(C)C(=CCC4[C@@]5(C)C[C@H](O)[C@H](O[C@@H]6OC[C@H](O)[C@H](O)[C@H]6O)[C@@](C)(CO)C5CC[C@]43C)[C@@H]2C1` (stereo not given in full): the “activity change, negative = cytotoxicity” value was -1.32% [at 25.3 µM]. Turning to `Cc1nn(C)c2c1C(c1ccc(C(F)(F)F)cc1)C(C#N)=C(N)O2` (stereo not given), the “activity change, negative = cytotoxicity” value was 1%. The same measure, in the same setting: under `Nc1c(Br)cc(Br)cc1CNC1CCC(O)CC1` (stereo not given) stands -22.8%; under `Nc1ccn([C@@H]2C(F)=C(CO)[C@@H](O)[C@H]2O)c(=O)n1`, -13.8%. Take `COc1cc(N2CCC(N(C)C)CC2)ccc1Nc1ncc(Cl)c(Nc2ccccc2P(C)(C)=O)n1`: the Potency is 3.55 µM (active). Regarding `O=C(O)c1n[nH]c2c1C[C@H]1C[C@@H]21`, the “activity change, negative = cytotoxicity” value was -5.69%. Still for that read-out and setting: the value for `Cc1cc(C)cc(NC(=O)Cc2ccc(OC(C)(C)C(=O)O)cc2)c1` was -5.83%.

Source of the values: PubChem BioAssay (NCATS).
